The record followed here is PubChem BioAssay.

Each structure is given as a SMILES string. Where “and” joins values, the source holds several entries; their conditions need not be identical. Identical values can stand only once. Records with an inconclusive call do not appear. The source holds several records for some structures; these can differ, active in one and inactive in another. Calls of active or inactive are those of the source. Unless noted, no stated cut-off is given here; in the data, active means percent of DMSO control GFP below about 86%; inactive means the rest, inconclusive results apart.

A short description of assay [1]: yeast TOR pathway RPL19A-GFP modulators, primary screen, cell-based, S. cerevisiae, multiplex flow cytometry (AID 1862).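 Further: lower values mimic rapamycin by blocking the RPL19A rise seen in DMSO cells.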 To be noted: S. cerevisiae RPL19A-GFP strain, flow cytometry fluorescence, 3 h; at 10 µM; stronger effect = lower value.
Assay [2] in a line: modulators of MEP2-GFP levels in yeast, primary screen, S. cerevisiae, multiplex flow cytometry (AID 1867;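 active means GFP response, as percent of the DMSO control, above the screen-wide mean plus 3 SD, about 139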;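 further: median GFP channel fluorescence of barcode-gated MEP2-GFP cells measured by flow cytometry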). To be noted: S. cerevisiae MEP2-GFP strain, 3 h, at 10 µM, stronger effect = higher value, 100% means same as DMSO wells.
A short description of assay [3]: modulators of CIT2-GFP expression in yeast, primary screen, S. cerevisiae, GFP fusion, multiplex flow cytometry (AID 1870;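 active means percent response above a set limit, the screen-wide mean plus 3 SD, cut at about 130% in these data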;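 further: barcoded CIT2-GFP strain pooled with four other GFP strains with rapamycin as positive control; median GFP fluorescence per well over plate mean of DMSO wells so 100% = DMSO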). Particulars: 3 h, at 10 µM, stronger effect = higher value.
Assay [4] is described as follows: modulators of LAP4-GFP expression in yeast, primary screen, S. cerevisiae, multiplex flow cytometry (AID 1873;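 active means GFP signal, as percent of the solvent control, above the screen mean plus 3 SD, about 149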). To be noted: 3 h, at 10 µM, stronger effect = higher value.
Assay [5] in a line: modulators of AGP1-GFP expression in yeast TOR pathway, primary screen, cell-based, multiplex flow cytometry, S. cerevisiae (AID 1887;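 active means GFP signal above the screen-wide mean plus 3 SD, that is over about 124.5% of the solvent control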;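 further: AGP1-GFP fusion strain of S. cerevisiae within a five-strain barcoded multiplex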). Particulars: 3 h, at 10 µM, stronger effect = higher value.
A short description of assay [6]: RPL19A-GFP modulators, yeast TOR pathway, confirmation, cell-based, S. cerevisiae, flow cytometry, cherry picks, mother/daughter gates (AID 2270;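 active means GFP response below 50% of the DMSO control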). To be noted: S. cerevisiae RPL19A-GFP strain, 3 h, at 10 µM, stronger effect = lower value, 100 = same GFP as DMSO wells.
The nature of assay [7]: LAP4-GFP expression modulators in yeast, confirmation, cell-based, cherry picks, flow cytometry, mother/daughter gates (AID 2271;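 active means GFP response above 150% of the DMSO control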;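 further: ratio of sample to DMSO plate mean so 100% equals DMSO level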). Particulars: S. cerevisiae LAP4-GFP strain, 3 h, at 10 µM, stronger effect = higher value, 100 means same as DMSO control.
Assay [8] can be described thus: modulators of MEP2-GFP levels in yeast, confirmation, S. cerevisiae, flow cytometry GFP, cherry picks (AID 2272;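 active means GFP response above 150% of the DMSO control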;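 further: ratio of well signal to plate DMSO mean so 100% equals DMSO level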). Particulars: S. cerevisiae MEP2-GFP strain, 3 h, at 10 µM, stronger effect = higher value.
A short description of assay [9]: modulators of CIT2-GFP expression in yeast, confirmation, S. cerevisiae, GFP fusion, cherry picks, mother/daughter gates (AID 2274;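 active means GFP response above 150% of the DMSO level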). To be noted: S. cerevisiae CIT2-GFP strain, flow cytometry, 3 h, at 10 µM, stronger effect = higher value.
The nature of assay [10]: inhibitors of CD8+ T cell-vesicle binding, pilot screen, LFA-1/ICAM-1 modulator project, MLPCN validation set, flow cytometry (AID 2523;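 active means response below a set limit, under 55% cells CD8-positive and vesicle-bound, and CD8 cells' 90th-percentile brightness under 279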;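 on vesicle binding response: mean PE anti-B7-1 fluorescence of CD8+ cells relative to row control; 100% = QL9-loaded vesicles with DMSO vehicle in the same plate row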). Particulars: 2C mouse CD8+ T cells, at 7 µM, stronger effect = lower value; double positive events: measured here: CD8+/vesicle+ event percentage.
[11] abbreviates: measured here: daughter cell gate.
Where [12] appears, read: measured here: mother cell gate.
Setting [13] is: measured here: daughter cell gate response.
[14] abbreviates: measured here: mother cell gate response.

In the case of `O=c1cc(-c2ccccc2)oc2cc(OCc3ccccc3)cc(O)c12`, the percent of DMSO control GFP in [1] was 91.7% (inactive). In addition, the GFP response vs DMSO was 140% (active) in assay [2]; 84.2% (inactive) in [4]; 98.2% (inactive) in [6]; 98.6% in assay [6] (setting [11]); 98.7% in [6] (setting [12]); 100% (inactive) in assay [8]. For the same molecule, the percent response of DMSO control in [3] was 108% (inactive). In addition, the GFP response, % of DMSO was 85.9% (inactive) in [5], 104% (inactive) in [9], 105% in assay [9] (setting [11]) and 103% in assay [9] (setting [12]). Moreover, the GFP response relative to DMSO in assay [7] was 99.2% (inactive); in assay [7] (setting [13]), 97.6%; in assay [7] (setting [14]), 99.3%. In addition, the double positive events in assay [10] is 62.5%. For the same molecule, the vesicle binding response in assay [10] is 139% (inactive).
Consider `O=c1cnn([C@@H]2O[C@H](CO)[C@@H](O)[C@H]2O)c(=O)[nH]1`, for which the percent of DMSO control GFP in assay [1] was 84.9% (active). For the same molecule, the GFP response vs DMSO was 88.8% (inactive) in assay [2]; 129% (inactive) in assay [4]; 80.6% (inactive) in assay [6]; 81% in assay [6] (setting [11]); 81.6% in assay [6] (setting [12]); 93.3% (inactive) in assay [8]. In addition, the percent response of DMSO control in assay [3] is 80.8% (inactive). Besides, the GFP response, % of DMSO was 98% (inactive) in assay [5], 77.7% (inactive) in [9], 77.9% in assay [9] (setting [11]) and 74.6% in assay [9] (setting [12]). Besides, the GFP response relative to DMSO is 109% (inactive) in assay [7], 104% in [7] (setting [13]) and 109% in [7] (setting [14]). The double positive events in assay [10] was 62.2%. Also, the vesicle binding response in [10] was 127% (inactive).
For `O=[N+]([O-])c1ccc(O)c2ncccc12`, the percent of DMSO control GFP in assay [1] was 99.7% (inactive). Besides, the GFP response vs DMSO in assay [2] was 122% (inactive); in assay [4] it was 375% (active); in assay [6] it was 104% (inactive); in assay [6] (setting [11]), 99.8%; in assay [6] (setting [12]), 99.2%; in [8], 120% (inactive). For the same molecule, the percent response of DMSO control in [3] is 81.5% (inactive). For the same molecule, the GFP response, % of DMSO is 152% (active) in [5], 138% (inactive) in [9], 121% in assay [9] (setting [11]) and 126% in assay [9] (setting [12]). In addition, the GFP response relative to DMSO was 274% (active) in assay [7] and 245% in [7] (setting [14]). This molecule registered a double positive events in [10] of 59.9%. Besides, in [10], the vesicle binding response was 159% (inactive).
Take `O=[N+]([O-])c1cccc2cn[nH]c12`: in assay [1], the percent of DMSO control GFP was 94.4% (inactive). The GFP response vs DMSO was 155% (active) in assay [2]; 91.3% (inactive) in assay [4]; 97.3% (inactive) in assay [6]; 96.4% in assay [6] (setting [11]); 95.2% in assay [6] (setting [12]); 106% (inactive) in assay [8]. Besides, in assay [3], the percent response of DMSO control is 114% (inactive). The GFP response, % of DMSO in [5] was 94.2% (inactive); in assay [9], 103% (inactive); in assay [9] (setting [11]), 101%; in assay [9] (setting [12]) it was 103%. Besides, the GFP response relative to DMSO in assay [7] was 98.9% (inactive); in assay [7] (setting [13]), 97.5%; in assay [7] (setting [14]) it was 99.5%. Besides, in assay [10], the double positive events stood at 51.9%. The vesicle binding response in assay [10] is 56% (active).
As to `CN(C)CCN(Cc1ccccc1)c1ccccn1`, in assay [1], the percent of DMSO control GFP is 94.8% (inactive). Further, the GFP response vs DMSO in assay [2] was 140% (active); in [4] it was 85.3% (inactive); in assay [6] it was 96.8% (inactive); in assay [6] (setting [11]), 98.1%; in assay [6] (setting [12]) it was 97.9%; in [8], 100% (inactive). Further, the percent response of DMSO control in assay [3] was 97.9% (inactive). For the same molecule, the GFP response, % of DMSO in assay [5] is 93.3% (inactive); in assay [9], 98.3% (inactive); in assay [9] (setting [11]) it was 99.1%; in assay [9] (setting [12]), 98.5%. The figures for the GFP response relative to DMSO in [7], in assay [7] (setting [13]) and in assay [7] (setting [14]) were 101% (inactive), 99.2% and 99.3%, respectively. The double positive events in assay [10] worked out at 62.3%. For the same molecule, the vesicle binding response in [10] was 269% (inactive).
With `CN(C)CCCN1c2ccccc2Sc2ccc(Cl)cc21`, in assay [1], the percent of DMSO control GFP was 84.9% (active) and 109% (inactive). In addition, the GFP response vs DMSO in assay [2] was 148% (active) and 129% (inactive); in [4], 83.1% (inactive) and 94.1% (inactive); in assay [6], 101% (inactive); in assay [6] (setting [11]), 101%; in assay [6] (setting [12]) it was 102%; in assay [8] it was 100% (inactive). Also, in assay [3], the percent response of DMSO control is 88.6% (inactive) and 116% (inactive). Further, the GFP response, % of DMSO in assay [5] is 91.5% (inactive) and 115% (inactive); in assay [9], 106% (inactive); in assay [9] (setting [11]), 103%; in assay [9] (setting [12]), 107%. For the same molecule, the GFP response relative to DMSO in assay [7] is 95% (inactive); in assay [7] (setting [13]) it was 100%; in assay [7] (setting [14]), 97.2%. For the same molecule, the double positive events in assay [10] was 64.9% and 70.6%. Besides, the vesicle binding response in [10] is 163% (inactive) and 432% (inactive).
Regarding `C[C@]12CCC(=O)C=C1[C@H](O)C[C@@H]1[C@@H]2[C@@H](O)C[C@@]2(C)[C@H]1CC[C@]2(O)C(=O)CO`, in assay [1], the percent of DMSO control GFP is 106% (inactive). The GFP response vs DMSO in [2] is 105% (inactive); in [4] it was 102% (inactive); in [6], 99.1% (inactive); in [6] (setting [11]), 99.1%; in assay [6] (setting [12]) it was 99.2%; in assay [8] it was 99.5% (inactive). In [3], the percent response of DMSO control is 102% (inactive). The GFP response, % of DMSO was 107% (inactive) in [5], 102% (inactive) in [9], 104% in [9] (setting [11]) and 101% in assay [9] (setting [12]). For the same molecule, the GFP response relative to DMSO in [7] was 97.7% (inactive); in assay [7] (setting [13]), 97.9%; in assay [7] (setting [14]), 95.6%. This molecule returned a double positive events in [10] of 63.9%. Also, the vesicle binding response in assay [10] was 182% (inactive).
For `O=C1ON=C(c2ccc(Cl)cc2)/C1=C/c1ccc(O)cc1`, the percent of DMSO control GFP in assay [1] is 108% (inactive). Also, the GFP response vs DMSO in assay [2] was 95.2% (inactive); in assay [4], 98.2% (inactive); in assay [6] it was 101% (inactive); in [6] (setting [11]), 105%; in [6] (setting [12]), 96.8%; in assay [8] it was 100% (inactive). Besides, the percent response of DMSO control in assay [3] is 112% (inactive). Also, the GFP response, % of DMSO in assay [5] was 87.4% (inactive); in assay [9], 111% (inactive); in [9] (setting [11]) it was 114%; in [9] (setting [12]), 104%. Besides, the GFP response relative to DMSO in assay [7] was 90.2% (inactive); in assay [7] (setting [13]) it was 95.6%; in [7] (setting [14]), 89%. In [10], this molecule gave a double positive events of 60.6%. Also, the vesicle binding response in assay [10] was 94.3% (inactive).
With `COc1cc2c(cc1OC)C(c1ccccc1)=NCC2`, the percent of DMSO control GFP in assay [1] is 92.2% (inactive). The GFP response vs DMSO in assay [2] was 144% (active); in [4], 84.2% (inactive); in assay [6], 98.2% (inactive); in assay [6] (setting [11]), 97.6%; in assay [6] (setting [12]) it was 99.7%; in [8] it was 100% (inactive). Also, the percent response of DMSO control in [3] is 103% (inactive). Further, the GFP response, % of DMSO is 97.7% (inactive) in assay [5], 103% (inactive) in [9], 106% in [9] (setting [11]) and 102% in assay [9] (setting [12]). Further, the results for the GFP response relative to DMSO in assay [7], in assay [7] (setting [13]) and in assay [7] (setting [14]) were 88.9% (inactive), 88% and 87.6%, respectively. Further, the double positive events in [10] is 59.5%. Moreover, the vesicle binding response in assay [10] was 202% (inactive).
For the molecule `C[C@]12CCC(=O)C=C1CC[C@@H]1[C@@H]2[C@@H](O)C[C@@]2(C)[C@H]1CC[C@]2(O)C(=O)CO`, the percent of DMSO control GFP in [1] is 108% (inactive). The GFP response vs DMSO was 105% (inactive) in assay [2]; 105% (inactive) in [4]; 104% (inactive) in assay [6]; 102% in [6] (setting [11]); 104% in [6] (setting [12]); 100% (inactive) in assay [8]. For the same molecule, the percent response of DMSO control in assay [3] is 111% (inactive). Moreover, the GFP response, % of DMSO was 111% (inactive) in [5], 104% (inactive) in [9], 99.7% in assay [9] (setting [11]) and 105% in assay [9] (setting [12]). The GFP response relative to DMSO in assay [7] was 96.2% (inactive); in assay [7] (setting [13]), 98.7%; in assay [7] (setting [14]) it was 98.3%. The molecule further yielded a double positive events in assay [10] of 58.4%. Further, in [10], the vesicle binding response is 165% (inactive).
